Assay [1] deals with Nuclear receptor subfamily 1 group I member 3 (Homo sapiens) (UniProt Q14994). As to the kind of experiment: ATG_CAR_TRANS: Attagene TRANS-FACTORIAL HepG2 Assay for human Constitutive Androstane Receptor (CAR) (AID 2282969).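 Further: activators raise reporter mRNA above DMSO so AC50 marks induction.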 The settings on record: HepG2 Attagene TRANS-FACTORIAL CAR reporter. Summed up:
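Readout is reporter mRNA induction, quantified by fluorescent primer extension and capillary electrophoresis after RT-PCR. Cells were HepG2 transiently carrying chimeric NR-Gal4 constructs with GAL4-UAS reporters, treated for 24 h; activity scored upward from DMSO.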

Assay [2] deals with X-box-binding protein 1 (Homo sapiens) (UniProt P17861). As to the kind of experiment: ATG_Xbp1_CIS: Attagene CIS-FACTORIAL HepG2 Assay for human X-box Binding Protein 1 (XBP1) (AID 2282972; active means hit-call score of the fitted dose curve at least 0.9, where 1 is the maximum; inactive means score below 0.9). The following applies: HepG2 XBP1 cis-element reporter, Attagene multiplex; actives raise or lower the signal. The essentials: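 HepG2 cells transiently transfected with multiple cis-element reporter units report endogenous TF activity; 24 h exposure, then reporter mRNA measured by RT-PCR, 6-FAM labelling, HpaI digestion and capillary electrophoresis. Bidirectional fitting versus DMSO.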

In assay [3] the target is Androgen receptor (Homo sapiens) (UniProt P10275). Description: ATG_AR_TRANS: Attagene TRANS-FACTORIAL HepG2 Assay for human Androgen Receptor (AR) (AID 2282973). The settings on record: HepG2 Attagene TRANS-FACTORIAL AR reporter transcription. The essentials:
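HepG2 cells transiently transfected with multiplexed GAL4-UAS reporter units and chimeric NR-Gal4 fusion; 24 h compound exposure. Reporter mRNA measured by RT-PCR, 6-FAM labelling, HpaI digestion and capillary electrophoresis; gain-of-signal fitted relative to DMSO baseline.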

Assay [4] in a line: ATG_M_19_TRANS: Attagene TRANS-FACTORIAL HepG2 Assay for M19 Transcription Factor (Internal Marker) (AID 2282974). The settings on record: HepG2 Attagene TRANS-FACTORIAL M19 internal marker reporter. The essentials:
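Fluorescence of 6-FAM-labelled reporter cDNA fragments, separated by capillary electrophoresis, served as the readout. These derived from HepG2 cells carrying transfected GAL4-UAS reporter units after 24 h dosing, with DMSO as negative control.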

A short description of assay [5]: ATG_GAL4_TRANS: Attagene TRANS-FACTORIAL HepG2 Assay for GAL4 (Internal Marker) (AID 2282976). The following applies: HepG2 Attagene TRANS GAL4 internal marker reporter. Summed up:
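HepG2 cells transiently transfected with multiplexed GAL4-UAS reporter constructs were dosed for 24 h. Reporter mRNA was measured by RT-PCR, 6-FAM primer extension, HpaI digestion and capillary electrophoresis, and gain of signal was fitted relative to DMSO.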

Assay [6] addresses Bile acid receptor (Homo sapiens) (UniProt Q96RI1). Description: ATG_FXR_TRANS: Attagene TRANS-FACTORIAL HepG2 Assay for Farnesoid X Receptor (FXR) (AID 2282979).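 Further: hits raise reporter mRNA above DMSO so AC50 marks FXR activation.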 The following applies: HepG2 Attagene TRANS FXR-GAL4 reporter transcription. The essentials: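 HepG2 cells transiently transfected with reporter constructs in which a chimeric FXR-GAL4 protein drives a GAL4-UAS reporter; 24 h compound exposure. Reporter mRNA measured by RT-PCR, FAM labelling, HpaI digestion and capillary electrophoresis; gain-of-signal versus DMSO.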

Assay [7] concerns the target Oxysterols receptor LXR-alpha (Homo sapiens) (UniProt Q13133). As to the kind of experiment: ATG_LXRa_TRANS: Attagene TRANS-FACTORIAL HepG2 Assay for human Liver X Receptor alpha (LXRa) (AID 2282980). The settings on record: HepG2 Attagene TRANS reporter, LXRa transactivation. Summed up:
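HepG2 cells were transiently transfected with multiplexed reporter units driven by chimeric LXRa–GAL4 fusion proteins, then dosed for 24 h. Reporter mRNA was quantified by RT-PCR, fluorescent labelling and capillary electrophoresis; gain of signal fitted against DMSO baseline.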

Assay [8] in a line: ATG_M_06_TRANS: Attagene TRANS-FACTORIAL HepG2 Assay for M06 Transcription Factor (Internal Marker) (AID 2282983). The following applies: HepG2 Attagene TRANS M06 internal marker reporter. Summed up: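 HepG2 cells transiently transfected with multiplexed GAL4-UAS reporter transcription units; after 24 h compound exposure, reporter mRNA measured by RT-PCR, FAM-labelled primer extension, HpaI digestion and capillary electrophoresis. Gain-of-signal fitted versus DMSO baseline; background control readout.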

Assay [9] can be described thus: ATG_M_32_TRANS: Attagene TRANS-FACTORIAL HepG2 Assay for M32 Transcription Factor (Internal Marker) (AID 2282984). The following applies: HepG2 Attagene TRANS M32 internal marker reporter. The essentials:
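Measures reporter mRNA induction in human HepG2 liver cells after 24 h chemical treatment. Transcripts from transiently transfected GAL4-UAS reporter units are amplified, fluorescently labelled and sized by capillary electrophoresis; gain of signal relative to DMSO.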

Assay [10] concerns the target Nuclear receptor subfamily 4 group A member 2 (Homo sapiens) (UniProt P43354). Description: ATG_NURR1_TRANS: Attagene TRANS-FACTORIAL HepG2 Assay for human Nuclear Receptor Related Protein 1 (NURR1) (AID 2282985). The following applies: HepG2 Attagene TRANS reporter, mRNA readout. Summed up:
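Transient transfection of HepG2, human liver cells, with multiple GAL4-UAS reporter transcription units. Cells dosed 24 h, RNA isolated, reverse-transcribed, PCR-amplified, FAM-labelled, HpaI-digested, sized by capillary electrophoresis. DMSO served as negative control.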

The target of assay [11] is Transcriptional activator Myb (Homo sapiens) (UniProt P10242). Description: ATG_Myb_CIS: Attagene CIS-FACTORIAL HepG2 Assay for human Myeloblastosis (Myb) Proto-Oncogene Transcription Factor (AID 2282986; active means hit-call score of the fitted dose curve at least 0.9, where 1 is the maximum; inactive means score below 0.9). The following applies: HepG2 Attagene CIS-FACTORIAL Myb reporter transcription; actives raise or lower the signal. The essentials: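 Reporter transcript levels, quantified by fluorescent RT-PCR and capillary electrophoresis, serve as the read-out. Transfected HepG2 cells carrying cis-promoter reporter units are dosed for 24 hours, and curves are fitted bidirectionally against DMSO controls.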

The target of assay [12] is Nuclear respiratory factor 1 (Homo sapiens) (UniProt Q16656). As to the kind of experiment: ATG_NRF1_CIS: Attagene CIS-FACTORIAL HepG2 Assay for human Nuclear Respiratory Factor 1 (NRF1) Orphan Gene (AID 2282987; active means hit-call score of the fitted dose curve at least 0.9, where 1 is the maximum; inactive means score below 0.9). The following applies: HepG2 NRF1 cis-element reporter, Attagene multiplex; actives raise or lower the signal. Summed up: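 Multiplexed cis-reporter assay, HepG2 cells, 24 h treatment. Total RNA → oligo(dT) RT → PCR with reporter-specific primers → 6-FAM primer extension → HpaI cut → CE. Bidirectional fit vs DMSO.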

A short description of assay [13]: ATG_NFI_CIS: Attagene CIS-FACTORIAL HepG2 Assay for human Nuclear Factor I (NFI) (AID 2282989; active means hit-call score of the fitted dose curve at least 0.9, where 1 is the maximum; inactive means score below 0.9). The settings on record: HepG2 cis-regulatory reporter, NFI response element transcription; actives raise or lower the signal. Summed up: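 Reporter transcripts were measured by RT-PCR with fluorescent primer extension and capillary electrophoresis 24 h post-treatment. HepG2 cells carried transiently transfected cis-regulated reporter constructs reporting endogenous factor activity; gain or loss fitted against DMSO baseline.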

The target in assay [14] is Myc proto-oncogene protein (Homo sapiens) (UniProt P01106). Description: ATG_Myc_CIS: Attagene CIS-FACTORIAL HepG2 Assay for human Myelocytomatosis (Myc) Proto-Oncogene Transcription Factor (AID 2282990; active means hit-call score of the fitted dose curve at least 0.9, where 1 is the maximum; inactive means score below 0.9). The following applies: HepG2, Attagene cis-reporter transcription factor activity; actives raise or lower the signal. The essentials: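 HepG2, transient MRTU transfection (cis promoters, endogenous TFs); 24 h dosing; TriZol RNA → oligo(dT) RT → PCR → 6-FAM primer extension → HpaI cut → CE. Bidirectional fit vs DMSO.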

Assay [15] has as its target Estrogen receptor (Homo sapiens) (UniProt P03372). As to the kind of experiment: ATG_ERa_TRANS: Attagene TRANS-FACTORIAL HepG2 Assay for human Estrogen Receptor alpha (ERa) (AID 2282970). The settings on record: HepG2 Attagene TRANS ERa GAL4 reporter, mRNA. Summed up: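 HepG2 cells transiently transfected with multiplexed GAL4-UAS reporter units; ERa activity read via exogenous chimeric NR-Gal4 protein. After 24 hour compound exposure, reporter mRNA measured by RT-PCR with 6-FAM labelling and capillary electrophoresis; gain-of-signal fitted relative to DMSO.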

In assay [16] the target is Estrogen-related receptor gamma (Homo sapiens) (UniProt P62508). As to the kind of experiment: ATG_ERRg_TRANS: Attagene TRANS-FACTORIAL HepG2 Assay for human Estrogen-Related Receptor gamma (ERRg) (AID 2282977).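 Further: hits increase reporter signal over DMSO so potencies reflect activators.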 The settings on record: HepG2 Attagene TRANS reporter, ERRg transactivation. Summed up:
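HepG2 cells transiently transfected with multiplexed GAL4-UAS reporter units driven by chimeric NR-Gal4 proteins; 24 h exposure. Reporter mRNA quantified by RT-PCR, fluorescent labelling, HpaI digestion and capillary electrophoresis; gain of signal vs DMSO.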

Assay [17] deals with Hepatocyte nuclear factor 4-alpha (Homo sapiens) (UniProt P41235). Description: ATG_HNF4a_TRANS: Attagene TRANS-FACTORIAL HepG2 Assay for human Hepatocyte Nuclear Factor 4 alpha (HNF4a) (AID 2282982). The settings on record: HepG2 HNF4a transactivation reporter, mRNA readout. The essentials: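 Readout is fluorescent reporter-transcript fragments resolved by capillary electrophoresis after RT-PCR from HepG2 cells dosed for 24 h. Cells carried transfected GAL4-UAS reporter constructs measuring exogenous NR-GAL4 chimera activity; DMSO served as baseline.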

In assay [18] the target is Oxysterols receptor LXR-beta (Homo sapiens) (UniProt P55055). As to the kind of experiment: ATG_LXRb_TRANS: Attagene TRANS-FACTORIAL HepG2 Assay for human Liver X Receptor beta (LXRb) (AID 2282981). The following applies: HepG2 Attagene TRANS GAL4-LXRb reporter, mRNA. The essentials:
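Transient transfection HepG2 (multiplexed RTUs, GAL4-UAS); NR-Gal4 chimera; 24 h exposure; RNA → RT-PCR → 6-FAM primer extension → HpaI → CE; increase vs DMSO.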

The target in assay [19] is Steroid hormone receptor ERR1 (Homo sapiens) (UniProt P11474). As to the kind of experiment: ATG_ERRa_TRANS: Attagene TRANS-FACTORIAL HepG2 Assay for human Estrogen-Related Receptor alpha (ERRa) (AID 2282971). The following applies: HepG2 Attagene TRANS reporter, ERRa transactivation. Summed up: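 HepG2 cells transiently transfected with multiplexed GAL4-UAS reporter units reading chimeric ERRa-Gal4 activity; 24 h compound exposure. Reporter mRNA measured by RT-PCR, 6-FAM labelling, HpaI digest and capillary electrophoresis; gain of signal fitted versus DMSO baseline.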

Assay [20] has as its target Glucocorticoid receptor (Homo sapiens) (UniProt P04150). Description: ATG_GR_TRANS: Attagene TRANS-FACTORIAL HepG2 Assay for human Glucocorticoid Receptor (GR) (AID 2282978).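 Further: activators score as hits since higher reporter transcript over DMSO is fitted.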 The settings on record: HepG2 Attagene TRANS GR reporter, mRNA transcription. Summed up:
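Fluorescent capillary-electrophoresis quantitation of reporter mRNA is the readout, taken 24 h after dosing human HepG2 cells carrying transiently transfected GAL4-UAS reporter units activated by chimeric NR-GAL4 fusions; activity scored as induction over DMSO.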

Records with an inconclusive call do not appear. The source made the active and inactive calls. How the source made its calls, unless noted: active means hit-call score of the fitted dose curve at least 0.9, where 1 is the maximum; inconclusive means response in the unintended direction; inactive means score below 0.9.

Sequence of X-box-binding protein 1 (Homo sapiens) (P17861 whole entry, looked up): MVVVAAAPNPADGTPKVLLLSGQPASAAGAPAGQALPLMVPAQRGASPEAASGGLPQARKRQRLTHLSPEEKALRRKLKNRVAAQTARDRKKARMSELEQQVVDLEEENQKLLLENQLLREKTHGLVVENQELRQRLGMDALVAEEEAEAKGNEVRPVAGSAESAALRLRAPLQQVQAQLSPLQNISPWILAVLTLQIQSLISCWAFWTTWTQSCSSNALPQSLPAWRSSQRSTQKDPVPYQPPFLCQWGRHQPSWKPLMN
Sequence of Transcriptional activator Myb (Homo sapiens) (P10242 whole entry, looked up): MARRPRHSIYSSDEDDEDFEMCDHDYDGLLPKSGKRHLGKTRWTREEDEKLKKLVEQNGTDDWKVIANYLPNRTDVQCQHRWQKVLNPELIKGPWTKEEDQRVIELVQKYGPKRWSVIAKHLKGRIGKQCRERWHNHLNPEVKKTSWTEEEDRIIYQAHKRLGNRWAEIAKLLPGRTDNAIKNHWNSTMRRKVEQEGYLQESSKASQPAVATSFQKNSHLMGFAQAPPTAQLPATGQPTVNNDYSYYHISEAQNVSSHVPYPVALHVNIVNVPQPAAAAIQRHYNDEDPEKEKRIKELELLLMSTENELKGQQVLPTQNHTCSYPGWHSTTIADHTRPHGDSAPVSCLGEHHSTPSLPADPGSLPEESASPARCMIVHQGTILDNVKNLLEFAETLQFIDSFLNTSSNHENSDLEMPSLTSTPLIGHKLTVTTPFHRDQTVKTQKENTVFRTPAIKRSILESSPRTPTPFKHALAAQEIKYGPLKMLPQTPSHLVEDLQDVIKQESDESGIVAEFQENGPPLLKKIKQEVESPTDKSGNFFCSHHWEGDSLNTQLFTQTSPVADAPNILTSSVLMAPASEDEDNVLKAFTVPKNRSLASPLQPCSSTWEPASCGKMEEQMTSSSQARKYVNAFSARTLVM
Sequence of Bile acid receptor (Homo sapiens) (Q96RI1 whole entry, looked up, the tested form may be a part): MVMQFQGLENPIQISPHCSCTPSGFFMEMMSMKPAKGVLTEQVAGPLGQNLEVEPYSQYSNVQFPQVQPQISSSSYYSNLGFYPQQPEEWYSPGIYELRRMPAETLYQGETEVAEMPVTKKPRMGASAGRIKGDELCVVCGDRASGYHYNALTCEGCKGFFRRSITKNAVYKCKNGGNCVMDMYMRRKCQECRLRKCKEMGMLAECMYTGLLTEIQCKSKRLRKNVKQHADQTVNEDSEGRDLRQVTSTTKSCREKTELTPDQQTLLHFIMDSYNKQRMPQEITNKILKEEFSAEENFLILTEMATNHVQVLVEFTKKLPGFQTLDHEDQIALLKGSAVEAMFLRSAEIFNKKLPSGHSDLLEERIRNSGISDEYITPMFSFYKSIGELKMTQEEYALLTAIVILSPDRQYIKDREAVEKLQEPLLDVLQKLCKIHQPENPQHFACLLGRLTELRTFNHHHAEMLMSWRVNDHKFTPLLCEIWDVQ
Sequence of Nuclear receptor subfamily 1 group I member 3 (Homo sapiens) (Q14994 whole entry, looked up, the tested form may be a part): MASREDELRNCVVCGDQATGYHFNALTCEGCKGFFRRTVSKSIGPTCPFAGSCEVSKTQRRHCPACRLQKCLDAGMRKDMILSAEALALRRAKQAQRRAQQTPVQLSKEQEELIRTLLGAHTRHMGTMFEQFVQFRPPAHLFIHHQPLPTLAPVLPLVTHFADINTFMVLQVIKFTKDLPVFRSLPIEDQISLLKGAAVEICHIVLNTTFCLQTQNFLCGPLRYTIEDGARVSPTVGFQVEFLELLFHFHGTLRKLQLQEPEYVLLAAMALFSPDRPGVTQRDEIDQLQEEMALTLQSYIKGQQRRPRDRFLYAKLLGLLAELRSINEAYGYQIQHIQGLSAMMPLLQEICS
Sequence of Nuclear receptor subfamily 4 group A member 2 (Homo sapiens) (P43354 whole entry, looked up, the tested form may be a part): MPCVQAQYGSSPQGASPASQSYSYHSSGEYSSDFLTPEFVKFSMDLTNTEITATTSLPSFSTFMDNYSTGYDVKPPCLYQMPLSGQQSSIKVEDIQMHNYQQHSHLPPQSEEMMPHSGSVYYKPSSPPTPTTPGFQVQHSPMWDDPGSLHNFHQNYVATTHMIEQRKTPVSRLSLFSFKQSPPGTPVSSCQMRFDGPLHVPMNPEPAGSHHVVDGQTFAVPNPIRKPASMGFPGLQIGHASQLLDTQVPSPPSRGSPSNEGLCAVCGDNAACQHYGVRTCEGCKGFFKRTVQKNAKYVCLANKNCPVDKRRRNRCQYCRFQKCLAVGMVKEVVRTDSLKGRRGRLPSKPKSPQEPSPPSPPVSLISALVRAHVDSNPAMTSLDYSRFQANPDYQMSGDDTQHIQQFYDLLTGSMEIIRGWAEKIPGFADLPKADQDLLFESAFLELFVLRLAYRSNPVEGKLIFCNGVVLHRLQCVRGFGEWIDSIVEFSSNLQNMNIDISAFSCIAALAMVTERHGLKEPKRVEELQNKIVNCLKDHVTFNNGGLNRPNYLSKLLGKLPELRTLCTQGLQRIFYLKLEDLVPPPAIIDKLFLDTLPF
Sequence of Oxysterols receptor LXR-alpha (Homo sapiens) (Q13133 whole entry, looked up, the tested form may be a part): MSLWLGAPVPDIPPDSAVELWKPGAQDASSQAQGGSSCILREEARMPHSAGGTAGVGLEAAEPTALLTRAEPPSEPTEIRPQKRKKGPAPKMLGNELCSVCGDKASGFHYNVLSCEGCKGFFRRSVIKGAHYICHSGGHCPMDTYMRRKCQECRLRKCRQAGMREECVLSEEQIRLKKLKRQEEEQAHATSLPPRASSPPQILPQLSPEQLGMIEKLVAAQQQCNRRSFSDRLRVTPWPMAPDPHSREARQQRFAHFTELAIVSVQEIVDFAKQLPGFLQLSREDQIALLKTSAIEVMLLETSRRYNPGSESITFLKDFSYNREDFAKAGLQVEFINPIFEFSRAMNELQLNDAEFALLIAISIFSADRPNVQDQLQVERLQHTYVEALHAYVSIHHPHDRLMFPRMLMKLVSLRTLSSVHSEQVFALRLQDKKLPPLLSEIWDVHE
Sequence of Estrogen receptor (Homo sapiens) (P03372 whole entry, looked up, the tested form may be a part): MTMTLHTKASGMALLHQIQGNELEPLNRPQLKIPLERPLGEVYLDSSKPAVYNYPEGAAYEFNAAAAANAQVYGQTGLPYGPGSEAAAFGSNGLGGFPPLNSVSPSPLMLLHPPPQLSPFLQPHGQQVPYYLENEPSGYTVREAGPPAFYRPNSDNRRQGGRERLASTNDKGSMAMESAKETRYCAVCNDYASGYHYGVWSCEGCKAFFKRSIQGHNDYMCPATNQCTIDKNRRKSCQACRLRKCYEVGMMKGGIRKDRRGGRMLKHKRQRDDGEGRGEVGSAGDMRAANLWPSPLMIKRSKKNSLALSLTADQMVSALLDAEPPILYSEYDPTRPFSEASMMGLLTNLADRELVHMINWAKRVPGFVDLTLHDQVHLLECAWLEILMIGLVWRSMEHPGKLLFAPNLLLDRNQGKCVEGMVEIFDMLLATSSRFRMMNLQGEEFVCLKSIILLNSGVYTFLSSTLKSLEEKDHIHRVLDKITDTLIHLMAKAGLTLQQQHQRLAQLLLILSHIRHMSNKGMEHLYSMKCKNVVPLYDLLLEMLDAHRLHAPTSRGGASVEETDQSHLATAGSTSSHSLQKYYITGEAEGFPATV
Sequence of Hepatocyte nuclear factor 4-alpha (Homo sapiens) (P41235 whole entry, looked up, the tested form may be a part): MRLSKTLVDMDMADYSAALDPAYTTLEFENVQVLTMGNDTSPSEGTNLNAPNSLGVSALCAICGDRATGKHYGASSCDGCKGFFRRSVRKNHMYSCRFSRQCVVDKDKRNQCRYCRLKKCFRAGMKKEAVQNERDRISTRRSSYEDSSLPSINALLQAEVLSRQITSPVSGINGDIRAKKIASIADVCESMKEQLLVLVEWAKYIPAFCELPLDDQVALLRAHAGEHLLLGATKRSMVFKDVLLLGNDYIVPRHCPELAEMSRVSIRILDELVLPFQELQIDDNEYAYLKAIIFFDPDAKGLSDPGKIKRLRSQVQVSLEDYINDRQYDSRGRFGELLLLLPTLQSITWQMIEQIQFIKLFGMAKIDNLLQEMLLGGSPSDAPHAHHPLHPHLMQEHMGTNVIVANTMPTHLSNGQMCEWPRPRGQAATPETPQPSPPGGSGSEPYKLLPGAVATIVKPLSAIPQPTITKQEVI
Sequence of Nuclear respiratory factor 1 (Homo sapiens) (Q16656 whole entry, looked up): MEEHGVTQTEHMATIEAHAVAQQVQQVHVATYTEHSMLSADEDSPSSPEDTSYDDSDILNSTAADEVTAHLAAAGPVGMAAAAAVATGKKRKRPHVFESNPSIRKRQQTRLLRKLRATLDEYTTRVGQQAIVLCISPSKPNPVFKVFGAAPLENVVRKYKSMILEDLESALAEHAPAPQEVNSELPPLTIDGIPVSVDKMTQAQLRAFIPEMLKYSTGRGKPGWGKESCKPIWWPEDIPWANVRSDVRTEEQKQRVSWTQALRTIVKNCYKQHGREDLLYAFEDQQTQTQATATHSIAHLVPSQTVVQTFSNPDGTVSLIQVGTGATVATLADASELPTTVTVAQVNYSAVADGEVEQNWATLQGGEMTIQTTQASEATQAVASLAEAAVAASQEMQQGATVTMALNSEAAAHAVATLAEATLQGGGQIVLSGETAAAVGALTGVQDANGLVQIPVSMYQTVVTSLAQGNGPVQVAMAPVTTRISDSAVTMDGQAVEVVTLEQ
Sequence of Myc proto-oncogene protein (Homo sapiens) (P01106 whole entry, looked up): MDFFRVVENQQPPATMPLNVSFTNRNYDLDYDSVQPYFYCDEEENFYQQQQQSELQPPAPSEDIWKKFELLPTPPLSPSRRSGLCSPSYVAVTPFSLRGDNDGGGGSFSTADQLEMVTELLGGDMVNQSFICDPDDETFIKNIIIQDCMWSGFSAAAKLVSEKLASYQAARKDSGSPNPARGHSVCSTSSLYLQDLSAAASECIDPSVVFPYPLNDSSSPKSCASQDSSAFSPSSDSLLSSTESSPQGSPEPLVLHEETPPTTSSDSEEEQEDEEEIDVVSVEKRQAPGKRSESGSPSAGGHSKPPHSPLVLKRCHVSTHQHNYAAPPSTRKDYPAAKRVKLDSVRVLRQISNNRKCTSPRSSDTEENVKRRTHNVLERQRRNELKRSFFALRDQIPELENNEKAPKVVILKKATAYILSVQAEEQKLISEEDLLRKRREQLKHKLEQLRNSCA

Turning to `CCOC(=O)Cc1ccccc1`, the compound was called inactive in [1], in [2], in assay [3], in [4], in assay [5] and in assay [6]. Further, the outcome in assay [7], in assay [8], in [9], in assay [10], in assay [11] and in assay [12] was inactive. Further, the compound was classed as inactive in [13] and in [14].
Take `CCOP(=S)(OCC)Oc1ccc(Cl)cc1Cl`: the compound was classed as inactive in assay [1], in assay [2], in assay [4], in assay [7], in [8] and in assay [9]. For the same compound, the outcome in [10], in [11], in assay [13] and in assay [14] was inactive. Besides, in [15], the AC50 (usually the concentration at which the activity in the assay is half-maximal) was 7.91 µM (active).
On to `CCCCC(CC)COC(=O)Cl` (stereo unspecified), for which the outcome in assay [1], in assay [15], in [2], in assay [5], in assay [16] and in [17] was inactive. Further, the compound was called inactive in assay [8], in [9], in assay [10], in [11], in assay [12] and in [13]. For the same compound, in assay [14], the outcome was inactive.
For the compound `COC(=O)c1cc(Oc2ccc(Cl)cc2Cl)ccc1[N+](=O)[O-]`, the compound was classed as inactive in assay [1], in assay [15], in assay [2], in [6], in assay [7] and in [18]. The outcome in assay [17], in assay [8], in assay [9], in [11], in assay [12] and in assay [13] was inactive. In addition, the outcome in [14] was inactive. In addition, in assay [10], the half-maximal activity concentration (AC50) is 32.3 µM (active).
Take `CCCCS(=O)(=O)Cl`: the result in assay [1], in [19], in assay [2], in assay [4], in assay [5] and in [20] was inactive. The compound was classed as inactive in assay [6], in assay [18], in [17], in [9], in [10] and in assay [11]. Further, the result in assay [13] and in [14] was inactive.

(Values after PubChem BioAssay (EPA / NIEHS).)
